Rows were chosen to be rich in hits. Some 3.4% of all compounds tested hit in one or more screens of this group.
Env fusion inh: blocks HIV Env-driven cell-cell fusion; 360,000 tested, 1.1% active; inhibition, % at 12.3 µM; HeLa-JRFL Env/CEM21 cell fusion, luciferase;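 active means mean replicate inhibition score of at least 50 and every replicate individually at or above 50; inconclusive means only one of the two criteria met; inactive means mean below 50 and not all replicates reaching 50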;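 further: 0% = plate neutral controls and 100% = maraviroc near 300 nM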
MITF TRPM1 HTS: MITF TRPM1 promoter activation in melanoma cells | 300,000 tested, 0.75% active | activation, % at 12.5 µM | AID 588334 | SK-MEL-5 TRPM1-promoter luciferase, 24 h; % of positive control, neutral wells = 0;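 active means mean activation of at least 80% with every replicate also reaching 80%; inconclusive means mean reaches 80% but some replicate falls short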;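 further: 0% = neutral control wells and 100% = parthenolide positive control wells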
esBAF inh: SWI/SNF esBAF complex inhibition; mouse ES cells, Bmi1-luciferase knock-in reporter, 24 h; 100% = twice the neutral-well signal; reporter increase, % at 12.5 µM; 350,000 tested, 2% active; AID 602393; in the data active means activation above about 40%; inconclusive means no clear call, values can overlap the other calls;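 further: 0% = median of the plate's neutral control wells and 100% = double that signal; a rise in the Bmi1 reporter signal indicates esBAF inhibition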
Wnt bcat act: activators of Wnt/beta-catenin signaling. Wnt/beta-catenin reporter cell assay, activator, plate reader. 300,000 tested, 1.2% active. activation, % at 9.35 µM; in the data active means activation above about 30%, passing the limit was not always enough; inconclusive means no clear call, values can overlap the other calls;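 further: 0% = neutral control wells and 100% = positive control wells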
miR122 inh: blocks miR-122 activity in Huh7 sensor cells; Huh7 miR-122 Renilla luciferase sensor, 48 h; neutral wells = 0, positive control = 100; activation (reporter increase), % at 12.5 µM; 340,000 tested, 0.3% active; AID 602342;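 active means mean replicate activation score at least 90 and every replicate individually at or above 90; inconclusive means only one of the two criteria met; inactive means neither criterion met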;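 further: higher luciferase means less miR-122 activity so hits act as miR-122 inhibitors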
Active calls of the source: *; ? = inconclusive; . = no result given; [ ] = another dose, or the depositor's remark.

SMILES | Env fusion inh | MITF TRPM1 HTS | esBAF inh | Wnt bcat act | miR122 inh
Cc1nc2ccc(NC(=O)Cc3ccccc3F)cc2s1 | -47 | 121* | . | -1 | .
COc1ccccc1CNC(=O)C[C@H]1C[C@@H]2c3cc(NC(=O)Nc4ccccc4F)ccc3O[C@@H]2[C@@H](CO)O1 | 9[16.7 µM] | . | -1 | . | 0[16.7 µM]
CNc1cc(-c2ccc(OC)nc2)ncn1 | -40 | . | 50* | 20 | -6
COCC(=O)Nc1ccc2c(c1)C(=O)N(C)[C@H]1CC[C@@H](CC(=O)O)O[C@@H]1CO2 | -6[16.7 µM] | . | -2 | . | 4[16.7 µM]
O=C(Nc1ccc2ccccc2n1)c1ccc(Cl)cc1 | -105 | 64 | 26 | 44* | .
Cc1ccc(OCC(=O)N/N=C/c2cccn2C)cc1C | -11 | 10 | -5 | -1 | .
OC[C@@H]1Nc2ccc(C#Cc3ccc(F)cc3)cc2[C@H]2[C@@H]1CCN2Cc1ccc2c(c1)OCO2 | . | . | -3 | . | -2[16.7 µM]
COC(=O)c1ccc(OS(=O)(=O)N(C)C)cc1 | -21 | 46 | 49* | 10 | -5
O=S(=O)(N[C@@H]1CC[C@H](CCn2cc(C3(O)CCCC3)nn2)O[C@H]1CO)c1ccc(F)cc1 | -1[16.7 µM] | . | 3 | . | .
COc1cccc(S(=O)(=O)Nc2ccc3c(c2)C(=O)N(C)C[C@H](OC)[C@@H](C)CN(Cc2ccccc2F)[C@@H](C)CO3)c1 | . | . | 1 | . | .
Cc1ccccc1S(=O)(=O)N1CC[C@@H]2[C@@H](CO)N(C)c3ccc(-c4ccccc4)cc3[C@@H]21 | . | . | 0 | . | 102*[16.7 µM]
CC1(C)Cc2c(cnn2-c2ccc(F)cc2)C(NC(=O)CCN2CCCC2=O)C1 (configuration not stated) | -18 | 26 | 44* | 17 | -11
O=S(=O)(Nc1nc2ccccc2nc1N1CCc2ccccc2C1)c1ccc(Cl)cc1 | 36 | 6 | . | 41* | 43
NCC[C@@H]1CC[C@@H](NC(=O)C2CCCCC2)[C@H](CO)O1 | -7[16.7 µM] | . | -7 | . | .
CCOC(=O)c1ccoc1CSCC(=O)N1CCN(S(=O)(=O)c2ccc(C)cc2)CC1 | 56* | -2 | -3 | . | -2
Cc1nn(Cc2ccc(Cl)cc2)c(C)c1NC(=O)c1noc2c1CCCCC2 | . | -13 | 3 | -2 | -6
O=C(C[C@@H]1C[C@H]2c3cc(NC(=O)NC4CCCC4)ccc3O[C@H]2[C@H](CO)O1)NCc1ccc(-c2ccccc2)cc1 | . | . | 6 | . | 7[16.7 µM]
C[C@@H]1CCCCO[C@@H](CN(C)Cc2ccc3c(c2)OCO3)[C@@H](C)CN([C@H](C)CO)C(=O)c2cc(NS(=O)(=O)c3ccc(F)cc3)ccc2O1 | -14[16.7 µM] | . | 4 | . | -2[16.7 µM]
Cc1cc(C)cc(NS(=O)(=O)c2ccc3c(c2)C(C)(C)C(=O)N3C)c1 | 7 | 6 | 8 | -1 | 107*
CCCc1noc(-c2cccc([N+](=O)[O-])c2)n1 | -1 | 20 | . | 0 | .
O=C(Cc1ccccc1)Nc1ncnc2c1C(c1ccccc1)c1c(ccc3ccccc13)O2 (configuration not stated) | 68* | -16 | -9 | -3 | -6
C[C@@H]1CCCCO[C@H](CN(C)C)[C@@H](C)CN([C@H](C)CO)C(=O)c2cc(NC(=O)Nc3ccccc3)ccc2O1 | 5[16.7 µM] | . | -4 | . | 2[16.7 µM]
O=C(NCCC1=CCCCC1)c1ccc2c(=O)n3c(nc2c1)CCCCC3 | 4 | 53 | 43* | -2 | -3
CC=Cc1ccc2n(c1=O)C[C@@H]1[C@@H](CO)[C@H](C(=O)N3CCOCC3)[C@H]2N1CC1CC1 (mixture of isomers) | . | . | 7 | . | 4[16.7 µM]
Cc1ccccc1Cn1nnc(-c2cccc(C(=O)O)c2)n1 | -113 | -1 | 15 | 39* | -1
SMILES | Env fusion inh | MITF TRPM1 HTS | esBAF inh | Wnt bcat act | miR122 inh
Cc1ccccc1C(=O)c1cccn1CC(=O)NCc1ccccc1 | -11 | -3 | 16 | -3 | 1
Cc1nc(-c2ccc(NC(=O)CC(C)C)cc2)cs1 | -74 | 92* | . | 37* | .
C[C@@H]1CN([C@@H](C)CO)C(=O)c2cc(NC(=O)Nc3ccc4c(c3)OCO4)ccc2O[C@@H](C)CCCCO[C@H]1CN(C)Cc1ccc(Cl)c(Cl)c1 | 67*[16.7 µM] | . | 0 | . | -3[16.7 µM]
C[C@@H]1CN([C@H](C)CO)C(=O)c2cc(NC(=O)NC3CCCCC3)ccc2O[C@@H](C)CCCCO[C@@H]1CN(C)C(=O)c1ccccc1 | 6[16.7 µM] | . | 1 | . | 11[16.7 µM]
COc1ncccc1-c1nnn(-c2ccccc2Br)n1 | -12 | 16 | 22 | 16 | .
N/C(=N\OC(=O)c1ccncc1)c1cccc([N+](=O)[O-])c1 | -17 | . | 54* | 14 | -4
Clc1ccc(Nc2nc(-c3cccnc3)cs2)cc1 | . | 23 | 54* | . | .
NC(=O)c1c(NC(=O)c2ccccc2)sc2c1CCC2 | -125 | 25 | ? | 65* | 5
C=CCN([C@H](C(=O)OC)C(C)C)S(=O)(=O)CCNCc1ccccc1 | 62* | 7 | 2 | -3 | -1
C[C@@H]1CN([C@@H](C)CO)C(=O)Cc2cc(NC(=O)CCCCCC(=O)Nc3ccccc3N)ccc2O[C@@H]1CN(C)Cc1ccccc1 | 2[16.7 µM] | . | -2 | . | 1[16.7 µM]
Cc1ccccc1NC(=O)CCC(=O)OCC(=O)c1cccc([N+](=O)[O-])c1 | 11 | -3 | 0 | -1 | -7
CC1(C(=O)N/N=C/c2ccc3c(c2)OCO3)CC1(Br)Br (configuration not stated) | 103* | -3 | 6 | 2 | 11
O=S(=O)(N[C@H]1CC[C@H](CCn2cc(C3(O)CCCC3)nn2)O[C@@H]1CO)c1ccc(Cl)cc1 | 21[16.7 µM] | . | 14 | . | -6[16.7 µM]
CCOC(=O)Cc1csc(NC(=O)c2cccs2)n1 | -25 | 66 | 63* | . | 0
CCC(=O)Nc1ccc2c(c1)C(=O)N(C)[C@H]1CC[C@@H](CC(=O)NCCc3ccncc3)O[C@@H]1CO2 | -10[16.7 µM] | . | -2 | . | -3[16.7 µM]
CC1=NN(C(N)=S)C(=O)C1N=Nc1ccc(S(N)(=O)=O)cc1 (configuration not stated) | 14 | -5 | 2 | -1 | -3
C[C@H]1CCCCO[C@@H](CN(C)C(=O)Nc2ccc(C(F)(F)F)cc2)[C@@H](C)CN([C@@H](C)CO)C(=O)c2cc(NC(=O)NC3CCCCC3)ccc2O1 | 19[16.7 µM] | . | 8 | . | 7[16.7 µM]
O=C(c1cccc2ccccc12)N1CCCCC1 | -2 | -4 | 3 | 0 | -1
CC(C)NC(=O)N(C)C[C@H]1OCCCC[C@@H](C)Oc2ccc(NS(=O)(=O)c3ccc(F)cc3)cc2C(=O)N([C@@H](C)CO)C[C@@H]1C | -34[16.7 µM] | . | -7 | . | 0[16.7 µM]
CCCCCCC#Cc1cncc(C(=O)NNC(=O)Nc2cc(Cl)cc(Cl)c2)c1 | 6 | . | . | 42* | -2
COc1ccccc1C(=O)Nc1nsc(-c2ccccc2)n1 | -28 | ? | 46* | ? | -6
Cc1ccc(NC(=O)c2cc(-c3ccco3)on2)cc1C | -17 | 53 | 47* | . | .
Cc1onc(-c2ccccc2Cl)c1C(=O)N(Cc1nc(-c2ccccc2)no1)C1CCCCC1 | 88* | -14 | 11 | . | 10
CCOC(=O)c1sc(NC(=O)c2ccc(OC(C)=O)cc2)nc1C | -61 | 30 | . | 1 | .
c1ccc(CSCc2cn3ccsc3n2)cc1 | . | 84* | 59* | . | -8
Cc1ccc(S(=O)(=O)NC(=O)Nc2ccc(F)c(F)c2)cc1 | -7 | 11 | -1 | 0 | .

High-throughput results: PubChem BioAssay, Broad Institute
